B1: Caulobacter ParB omega fusion; a variant is named by its letters at X, in order, B8GW30 (parent)
chain: MESVVVGEPGMSEGRRGLGRGLSALLGEVDAAPAQAPGEQLGGSREAPIEILQRNPDQPRRTFREEDLEDLSNSIREKGVLQPILVRPSPDTAGEYQIVAGERAWRAAQRAGLKTVPIMVRELDDLAVLEIGIIENVQRADLNVLEEALSYKVLMEKFERTQENIAQTIGKSXSHVANXMRLLXLPDEVQSYLVSGELTAXHARAIAAAADPVALAKQIIEGGLSVRETEALARKAPNLSAGKSKGGRPPRVKDTDTQALESDLSSVLGLDVSIDHRGSTGTLTITYATLEQLDDLCNRLTRGI

The full ranking holds about 81,000 sequences; the median of “one-hybrid fitness for binding parS DNA” is about -0.17, and the highest 2% start at about 0.51. The sample as a whole holds a higher share of the highest values than the screen did.

Variants of B1 are the subject of this experiment. The experiment can be described thus: one-hybrid fitness for binding parS DNA (scaled: cognate 1, non-cognate 0); higher = stronger binding. As to conditions: with parS DNA site. In a few lines:
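Selection: bacterial one-hybrid in E. coli USO, HIS3 reporter with the site 19 bp from the promoter, 48 hours at 37°C on M9-minus-histidine plus 0.1 mM IPTG and 5 mM 3-AT. Libraries were Caulobacter ParB with four randomised specificity codons, sequenced on Illumina before and after selection. Fitness is the rescaled log change in variant-to-wild-type read ratio, anchored to the cognate and non-cognate sites.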
With TCIV, the “one-hybrid fitness for binding parS DNA” value is at most 0.2. Turning to HMWR, the “one-hybrid fitness for binding parS DNA” value is at most 0.2.

YTVS: the “one-hybrid fitness for binding parS DNA” value is at most 0.2.

Regarding RLYC, the “one-hybrid fitness for binding parS DNA” value was found to be 1.01. The figure for RLYR is 0.23; for RLRN it is 0.432; for RLRQ it is at most 0.2. Turning to RLRC, the “one-hybrid fitness for binding parS DNA” value was 0.846. For the variant RLYK, the “one-hybrid fitness for binding parS DNA” value was at most 0.2. As for WPPM, the “one-hybrid fitness for binding parS DNA” value is at most 0.2. The figure for YLAL is at most 0.2; for RVYF it is 0.25. For the variant RVST, the “one-hybrid fitness for binding parS DNA” value stood at 0.92.

For RVHD, the “one-hybrid fitness for binding parS DNA” value was at most 0.2.

Consider RVYK, for which the “one-hybrid fitness for binding parS DNA” value was at most 0.2. With RVRT, the “one-hybrid fitness for binding parS DNA” value is 0.825.

In the case of RVYT, the “one-hybrid fitness for binding parS DNA” value was 0.93.

With RVHP, the “one-hybrid fitness for binding parS DNA” value is at most 0.2. Regarding RVHT, the “one-hybrid fitness for binding parS DNA” value was found to be 0.927.

Take RVRQ: the “one-hybrid fitness for binding parS DNA” value was at most 0.2. The figure for RVSK is at most 0.2; for RVRK it is at most 0.2; for RVSF it is 0.224.

As to GPPY, the “one-hybrid fitness for binding parS DNA” value was at most 0.2. As for YVGI, the “one-hybrid fitness for binding parS DNA” value is at most 0.2. As for QTHG, the “one-hybrid fitness for binding parS DNA” value was at most 0.2. The figure for FAKY is at most 0.2; for LKTR it is at most 0.2; for PGLR it is at most 0.2. As to RVLQ, the “one-hybrid fitness for binding parS DNA” value was at most 0.2.

Regarding RVQP, the “one-hybrid fitness for binding parS DNA” value was at most 0.2. For RVDH, the “one-hybrid fitness for binding parS DNA” value is at most 0.2. On to RVWR, for which the “one-hybrid fitness for binding parS DNA” value was at most 0.2.

Take RVQN: the “one-hybrid fitness for binding parS DNA” value came out at 0.417. As to RVWT, the “one-hybrid fitness for binding parS DNA” value came out at 0.886.

Take RVLT: the “one-hybrid fitness for binding parS DNA” value worked out at 0.92. Take RVDD: the “one-hybrid fitness for binding parS DNA” value was at most 0.2. The figure for RVWF is 0.25.

In the case of RVDT, the “one-hybrid fitness for binding parS DNA” value came to 0.741.

As to RVLM, the “one-hybrid fitness for binding parS DNA” value stood at 0.309. The same measure for RVQT: 0.913. In the case of PFSC, the “one-hybrid fitness for binding parS DNA” value was at most 0.2. As to GKMI, the “one-hybrid fitness for binding parS DNA” value was at most 0.2. The same measure for LFDL: at most 0.2.

As for TQEV, the “one-hybrid fitness for binding parS DNA” value was at most 0.2. For RKRY, the “one-hybrid fitness for binding parS DNA” value was found to be 0.422. Regarding FSIS, the “one-hybrid fitness for binding parS DNA” value is at most 0.2. As to RVNT, the “one-hybrid fitness for binding parS DNA” value stood at 0.899. Consider RVCT, for which the “one-hybrid fitness for binding parS DNA” value was found to be 0.926. For the variant RVNH, the “one-hybrid fitness for binding parS DNA” value is at most 0.2. In the case of RVNP, the “one-hybrid fitness for binding parS DNA” value was at most 0.2. For RVGT, the “one-hybrid fitness for binding parS DNA” value came out at 0.924.

Regarding RVGN, the “one-hybrid fitness for binding parS DNA” value was 0.451. With RVCY, the “one-hybrid fitness for binding parS DNA” value was determined as 0.462. As for RVCM, the “one-hybrid fitness for binding parS DNA” value was 0.382. The figure for RVGD is at most 0.2; for PRGK it is at most 0.2; for VWDG it is at most 0.2. For the variant IEKT, the “one-hybrid fitness for binding parS DNA” value was at most 0.2.

As for VALY, the “one-hybrid fitness for binding parS DNA” value was at most 0.2. The same measure for GQET: at most 0.2; for SLYK: at most 0.2.

Consider GKPL, for which the “one-hybrid fitness for binding parS DNA” value is at most 0.2. The same measure for RHET: 0.734; for RCET: 0.758. In the case of RHEM, the “one-hybrid fitness for binding parS DNA” value came out at 0.214. The figure for RAEI is at most 0.2; for RPET it is at most 0.2; for RRET it is 0.674. On to RHEK, for which the “one-hybrid fitness for binding parS DNA” value is at most 0.2. With RAEK, the “one-hybrid fitness for binding parS DNA” value is at most 0.2. Regarding RDET, the “one-hybrid fitness for binding parS DNA” value was at most 0.2. Consider RAET, for which the “one-hybrid fitness for binding parS DNA” value amounted to 0.68. As for EKRG, the “one-hybrid fitness for binding parS DNA” value was at most 0.2. Take SQQG: the “one-hybrid fitness for binding parS DNA” value was at most 0.2. For the variant TPYC, the “one-hybrid fitness for binding parS DNA” value was at most 0.2. The figure for VTLR is at most 0.2; for QKRV it is at most 0.2; for QSKN it is at most 0.2.

With QNAM, the “one-hybrid fitness for binding parS DNA” value was at most 0.2. For EGGH, the “one-hybrid fitness for binding parS DNA” value was at most 0.2. VPIN: the “one-hybrid fitness for binding parS DNA” value is at most 0.2. With DWQR, the “one-hybrid fitness for binding parS DNA” value is at most 0.2. With RMEM, the “one-hybrid fitness for binding parS DNA” value worked out at 0.309. As to EFET, the “one-hybrid fitness for binding parS DNA” value is at most 0.2. Turning to RIEF, the “one-hybrid fitness for binding parS DNA” value is at most 0.2. Regarding REET, the “one-hybrid fitness for binding parS DNA” value is at most 0.2. In the case of RGET, the “one-hybrid fitness for binding parS DNA” value was 0.308.

Regarding RSET, the “one-hybrid fitness for binding parS DNA” value was 0.653.

For RIEK, the “one-hybrid fitness for binding parS DNA” value is at most 0.2. Turning to RMEF, the “one-hybrid fitness for binding parS DNA” value is at most 0.2.

RMET: the “one-hybrid fitness for binding parS DNA” value was 0.731. In the case of RFET, the “one-hybrid fitness for binding parS DNA” value came to 0.655.

For the variant PFET, the “one-hybrid fitness for binding parS DNA” value is at most 0.2. Turning to RIET, the “one-hybrid fitness for binding parS DNA” value worked out at 0.709. Regarding PTPR, the “one-hybrid fitness for binding parS DNA” value is at most 0.2. Regarding QSVP, the “one-hybrid fitness for binding parS DNA” value is at most 0.2. For the variant AQRA, the “one-hybrid fitness for binding parS DNA” value is at most 0.2. WPTL: the “one-hybrid fitness for binding parS DNA” value is at most 0.2. On to GPKW, for which the “one-hybrid fitness for binding parS DNA” value is at most 0.2. The same measure for RKER: at most 0.2; for RTET: 0.75. The same measure for RTEN: 0.349; for RLEK: at most 0.2; for RTEP: at most 0.2.

Turning to RLET, the “one-hybrid fitness for binding parS DNA” value is 0.783.

Turning to RKEY, the “one-hybrid fitness for binding parS DNA” value is 0.401. With RKET, the “one-hybrid fitness for binding parS DNA” value was 0.799. For RLEY, the “one-hybrid fitness for binding parS DNA” value is 0.458. On to AEWH, for which the “one-hybrid fitness for binding parS DNA” value is at most 0.2. The same measure for ISIL: at most 0.2; for LPPC: at most 0.2. Consider TELP, for which the “one-hybrid fitness for binding parS DNA” value is at most 0.2. For PLFM, the “one-hybrid fitness for binding parS DNA” value is at most 0.2. Consider HICT, for which the “one-hybrid fitness for binding parS DNA” value was at most 0.2. For the variant SMNV, the “one-hybrid fitness for binding parS DNA” value was at most 0.2. For SGQL, the “one-hybrid fitness for binding parS DNA” value is at most 0.2. For the variant LYHP, the “one-hybrid fitness for binding parS DNA” value was at most 0.2. Regarding RMQA, the “one-hybrid fitness for binding parS DNA” value was 0.574. As for RDQA, the “one-hybrid fitness for binding parS DNA” value was at most 0.2.

In the case of RSQA, the “one-hybrid fitness for binding parS DNA” value was 0.555.

With RGQA, the “one-hybrid fitness for binding parS DNA” value came to 0.364. The same measure for RWQA: 0.404; for RHQA: 0.5. In the case of RCQA, the “one-hybrid fitness for binding parS DNA” value was determined as 0.593.

Regarding RTQA, the “one-hybrid fitness for binding parS DNA” value is 0.627.

DTQA: the “one-hybrid fitness for binding parS DNA” value is at most 0.2. The figure for NTQA is at most 0.2. VRKH: the “one-hybrid fitness for binding parS DNA” value was at most 0.2. On to GAVT, for which the “one-hybrid fitness for binding parS DNA” value was at most 0.2. On to RVVL, for which the “one-hybrid fitness for binding parS DNA” value was at most 0.2. As for YEHG, the “one-hybrid fitness for binding parS DNA” value is at most 0.2. The same measure for GAFN: at most 0.2; for CTDH: at most 0.2. As for PIDR, the “one-hybrid fitness for binding parS DNA” value was at most 0.2. Regarding SPPW, the “one-hybrid fitness for binding parS DNA” value was at most 0.2.

As to IYKI, the “one-hybrid fitness for binding parS DNA” value was at most 0.2. Take RLQA: the “one-hybrid fitness for binding parS DNA” value was 0.616. As for NLQA, the “one-hybrid fitness for binding parS DNA” value is at most 0.2. For the variant CLQA, the “one-hybrid fitness for binding parS DNA” value was at most 0.2. Turning to KMPV, the “one-hybrid fitness for binding parS DNA” value was at most 0.2.

For the variant KSYG, the “one-hybrid fitness for binding parS DNA” value is at most 0.2. With MYPR, the “one-hybrid fitness for binding parS DNA” value is at most 0.2. For the variant AHSN, the “one-hybrid fitness for binding parS DNA” value was at most 0.2. On to MNDG, for which the “one-hybrid fitness for binding parS DNA” value was at most 0.2.

For the variant QPYH, the “one-hybrid fitness for binding parS DNA” value was at most 0.2. Consider TMHS, for which the “one-hybrid fitness for binding parS DNA” value is at most 0.2. The same measure for PTQT: at most 0.2. The same measure for RAVS: 0.986. The figure for RAVD is at most 0.2; for RAVH it is 0.202; for RAKP it is at most 0.2. Regarding RAKH, the “one-hybrid fitness for binding parS DNA” value turned out to be 0.239.

These data come from a collection of fitness landscapes (doi:10.1016/j.celrep.2020.107928).
